For assay [1], the target named is Peroxisome proliferator-activated receptor gamma (Homo sapiens) (UniProt P37231). In words: qHTS assay to identify small molecule antagonists of the peroxisome proliferator-activated receptor gamma (PPARg) signaling pathway (AID 743191; calls by dose curve; also: series mostly up to about 63 µM; nearly all actives have a fitted effect of over 30% in size). In outline:
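Beta-lactamase reporter under UAS control in HEK293H PPARg-bla cells; compound treatment 17 h at 37C. Read-out: fluorescence intensity after 1 h room-temperature incubation with LiveBLAzer B/G FRET substrate.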
On the technique in general: qHTS replaces the single test concentration by a dilution series.

A short description of assay [2]: qHTS assay to identify small molecule antagonists of the peroxisome proliferator-activated receptor gamma (PPARg) signaling pathway - cell viability counter screen (AID 743194). Also: nearly all actives have a fitted effect of over 55% in size. The method in brief: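 Viability was measured as CellTiter-Glo luminescence in GeneBLAzer PPARg UAS-bla HEK293H cells. These cells had been exposed 17 h at 37 C to compounds together with rosiglitazone at 50 nM final, with the beta-lactamase readout taken in the same wells.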

Assay [3] in a line: qHTS assay for small molecule agonists of the antioxidant response element (ARE) signaling pathway - cell viability counter screen (AID 743203; calls by dose curve; also: nearly all actives have a fitted effect of over 55% in size). The method in brief:
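Viability counter screen: stably transfected ARE-bla HepG2 line, 16 hrs compound exposure at 37C/5% CO2, ATP-based CellTiter-Glo luminescence measured in the reporter wells.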

A short description of assay [4]: qHTS assay for small molecule activators of the heat shock response signaling pathway (AID 743210; active = well fitted activation curve with a large enough effect in the signal ratio in the repeat runs, with a control signal flat, not every such curve was filed as active; the % refers to the signal ratio; also: series mostly up to about 63 µM). In outline:
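Compound exposure lasted 5 h at 37 C in HeLa cells carrying a heat-shock-element-driven beta-lactamase reporter. Read-out: fluorescence intensity after 2.5 h room-temperature loading with LiveBLAzer B/G FRET substrate.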

Assay [5] has as its target Estrogen receptor (Homo sapiens) (UniProt P03372). As to the kind of experiment: qHTS assay to identify small molecule antagonists of the estrogen receptor alpha (ER-alpha) signaling pathway (AID 743069; active = well fitted curve in the direction sought with a large enough effect in the signal ratio in the repeat runs, not every such curve was filed as active; the % refers to the signal ratio). In outline:
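Antagonist mode: compounds in DMSO were co-added with 17beta-estradiol to ER-alpha-bla HEK293 cells (2% charcoal-stripped serum) and left 18 h at 37C. Reporter inhibition was measured as FRET fluorescence after 2 h LiveBLAzer substrate at room temperature.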

The nature of assay [6]: qHTS assay to identify small molecule antagonists of the estrogen receptor alpha (ER-alpha) signaling pathway - cell viability counter screen (AID 743074; calls by dose curve;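 also: HEK293 cells carrying ER-alpha-UAS-bla reporter stimulated with 17beta-estradiol; nearly all actives have a fitted effect of over 45% in size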).
Assay [7] has as its target Estrogen receptor (Homo sapiens) (UniProt P03372). In words: qHTS assay to identify small molecule agonists of the estrogen receptor alpha (ER-alpha) signaling pathway (AID 743075; calls by dose curve;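 also: HEK293 GripTite cells with ER-alpha and UAS-driven beta-lactamase reporter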).
Assay [8] shares this target. As to the kind of experiment: qHTS assay to identify small molecule agonists of the estrogen receptor alpha (ER-alpha) signaling pathway using the BG1 cell line (AID 743079). Also: nearly all actives have a fitted effect of over 20% in size. Also: potency is read from the fitted curve at half-maximal effect.
Assay [9] is described as follows: qHTS assay to identify small molecule antagonists of the estrogen receptor alpha (ER-alpha) signaling pathway using the BG1 cell line (AID 743080; calls by dose curve;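 also: BG1 cells stimulated with 17beta-estradiol alongside compound; series mostly up to about 70 µM; nearly all actives have a fitted effect of over 25% in size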). In outline:
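Luciferase inhibition measured with ONE-Glo after 30 min at RT in BG1Luc4E2 cells given test compounds and 17beta-estradiol for 21.5 h at 37 C; CellTiter-Fluor viability read in the same wells beforehand.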

The nature of assay [10]: qHTS assay to identify small molecule antagonists of the estrogen receptor alpha (ER-alpha) signaling pathway using the BG1 cell line - cell viability counter screen (AID 743081).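 Also: compound given together with 17beta-estradiol as the ER stimulus; series mostly up to about 70 µM; nearly all actives have a fitted effect of over 45% in size.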
The target in another assay is Aromatase (Homo sapiens) (UniProt P11511). In words: qHTS assay to identify aromatase inhibitors (AID 743083). Also: series mostly up to about 70 µM; nearly all actives have a fitted effect of over 55% in size.
The nature of assay [11]: qHTS assay to identify aromatase inhibitors - cell viability counter screen (AID 743084).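 Also: cells stimulated with testosterone during compound exposure; nearly all actives have a fitted effect of over 55% in size.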
The target in assay [12] is Aryl hydrocarbon receptor (Homo sapiens) (UniProt P35869). As to the kind of experiment: qHTS assay to identify small molecule that activate the aryl hydrocarbon receptor (AhR) signaling pathway (AID 743085). Also: nearly all actives have a fitted effect of over 15% in size. Also: potency is read from the fitted curve at half-maximal effect.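 As to activation: HG2L7.5c1 human HepG2 liver cells with stably integrated DRE-driven firefly reporter; series mostly up to about 70 µM.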 In outline:
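Stably transfected human liver carcinoma cells (HG2L7.5c1; 20 DRE-firefly luciferase) were incubated 5 h, dosed, and kept 24 h at 37C. Agonism was scored from increased luciferase luminescence.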

The nature of assay [13]: qHTS assay to identify small molecule that activate the aryl hydrocarbon receptor (AhR) signaling pathway - cell viability counter screen (AID 743086). Also: series mostly up to about 70 µM; nearly all actives have a fitted effect of over 45% in size. The method in brief: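 Cytotoxicity counter screen: CellTiter-Fluor signal (30 min, 37 C) in 4000 HepG2 cells/well carrying the DRE-luciferase reporter, following 24 h compound exposure at 37 C.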
A short description of assay [14]: qHTS assay for small molecule agonists of the antioxidant response element (ARE) signaling pathway (AID 743202; active = well fitted activation curve with a large enough effect in the signal ratio in the repeat runs, not every such curve was filed as active; the % refers to the signal ratio). In outline: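 After 16 hours of compound treatment at 37 C, HepG2 cells with a stably integrated ARE-driven beta-lactamase reporter were loaded 2 hours at room temperature with LiveBLAzer B/G FRET substrate and fluorescence intensity measured.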
Assay [15] can be described thus: qHTS assay to identify small molecule antagonists of the thyroid receptor (TR) signaling pathway (AID 743065). In outline:
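Antagonism measured as loss of luciferase signal in GH3 cells stably carrying a TRE-luciferase reporter, co-treated with compound and T3 (1 nM final) for 23.5 h at 37 C. Viability was read in the same well by CellTiter-Fluor.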

Assay [16] concerns thyroid hormone receptor (rat, GH3 cells). In words: qHTS assay to identify small molecule agonists of the thyroid receptor (TR) signaling pathway (AID 743066; calls by dose curve).
The target in assay [17] is Peroxisome proliferator-activated receptor gamma (Homo sapiens) (UniProt P37231). In words: qHTS assay to identify small molecule agonists of the peroxisome proliferator-activated receptor gamma (PPARg) signaling pathway (AID 743094; active = well fitted activation curve with a large enough effect in the signal ratio in the repeat runs, not every such curve was filed as active; the % refers to the signal ratio). In outline:
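Reporter activation was scored by fluorescence of cleaved LiveBLAzer B/G substrate (1 h, room temperature) in PPARg-bla HEK293H cells previously treated 17 h at 37C with DMSO-dissolved compounds.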

A short description of assay [18]: qHTS assay for small molecule activators of the heat shock response signaling pathway - cell viability counter screen (AID 743209). Also: nearly all actives have a fitted effect of over 50% in size. In outline:
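Viability of HSE-bla HeLa cells is measured with CellTiter-Glo in the wells already used for the reporter read. Compound exposure lasts 5 h at 37 C, and luminescence is read after 30 min at room temperature.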

Structures are written as SMILES. Inconclusive results are not listed. Unmarked numbers belong to inactive results. Active and inactive are the calls of the source. Unless noted, calls follow the shape of the dose curve; as a rule, active = well fitted curve in the direction sought with a large enough effect in the repeat runs; inconclusive = weak or mixed curves; inactive = no such curve, though single readings can be large; an effect the other way counts as inactive or inconclusive.

Sequence of Aromatase (Homo sapiens) (P11511 whole entry, looked up): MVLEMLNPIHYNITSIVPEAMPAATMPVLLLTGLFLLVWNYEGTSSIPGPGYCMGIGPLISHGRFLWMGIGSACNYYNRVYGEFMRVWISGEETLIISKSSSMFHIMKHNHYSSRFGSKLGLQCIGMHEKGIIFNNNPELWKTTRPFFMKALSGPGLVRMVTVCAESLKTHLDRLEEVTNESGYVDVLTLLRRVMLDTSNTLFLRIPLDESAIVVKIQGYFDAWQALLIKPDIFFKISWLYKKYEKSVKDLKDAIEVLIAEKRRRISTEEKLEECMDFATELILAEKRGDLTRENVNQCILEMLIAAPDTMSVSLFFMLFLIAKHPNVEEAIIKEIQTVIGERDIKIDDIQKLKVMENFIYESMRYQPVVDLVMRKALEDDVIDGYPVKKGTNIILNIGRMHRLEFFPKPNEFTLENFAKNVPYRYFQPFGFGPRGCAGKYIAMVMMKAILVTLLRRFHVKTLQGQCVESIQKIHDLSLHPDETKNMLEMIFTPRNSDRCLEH
Sequence of Peroxisome proliferator-activated receptor gamma (Homo sapiens) (P37231 whole entry, looked up): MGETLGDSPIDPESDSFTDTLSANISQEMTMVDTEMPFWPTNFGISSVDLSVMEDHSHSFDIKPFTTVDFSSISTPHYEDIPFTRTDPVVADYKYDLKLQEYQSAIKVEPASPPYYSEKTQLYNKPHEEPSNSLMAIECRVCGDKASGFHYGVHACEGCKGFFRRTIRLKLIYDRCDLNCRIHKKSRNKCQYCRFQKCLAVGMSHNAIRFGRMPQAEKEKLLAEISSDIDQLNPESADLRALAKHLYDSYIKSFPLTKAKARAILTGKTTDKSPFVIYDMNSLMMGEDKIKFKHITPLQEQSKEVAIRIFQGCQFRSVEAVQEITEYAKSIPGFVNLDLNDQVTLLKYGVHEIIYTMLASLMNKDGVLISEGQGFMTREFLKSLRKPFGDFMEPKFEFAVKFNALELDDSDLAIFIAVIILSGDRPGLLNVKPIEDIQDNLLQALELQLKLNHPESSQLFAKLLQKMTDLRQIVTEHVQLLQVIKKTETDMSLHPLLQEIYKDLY
Sequence of Aryl hydrocarbon receptor (Homo sapiens) (P35869 whole entry, looked up): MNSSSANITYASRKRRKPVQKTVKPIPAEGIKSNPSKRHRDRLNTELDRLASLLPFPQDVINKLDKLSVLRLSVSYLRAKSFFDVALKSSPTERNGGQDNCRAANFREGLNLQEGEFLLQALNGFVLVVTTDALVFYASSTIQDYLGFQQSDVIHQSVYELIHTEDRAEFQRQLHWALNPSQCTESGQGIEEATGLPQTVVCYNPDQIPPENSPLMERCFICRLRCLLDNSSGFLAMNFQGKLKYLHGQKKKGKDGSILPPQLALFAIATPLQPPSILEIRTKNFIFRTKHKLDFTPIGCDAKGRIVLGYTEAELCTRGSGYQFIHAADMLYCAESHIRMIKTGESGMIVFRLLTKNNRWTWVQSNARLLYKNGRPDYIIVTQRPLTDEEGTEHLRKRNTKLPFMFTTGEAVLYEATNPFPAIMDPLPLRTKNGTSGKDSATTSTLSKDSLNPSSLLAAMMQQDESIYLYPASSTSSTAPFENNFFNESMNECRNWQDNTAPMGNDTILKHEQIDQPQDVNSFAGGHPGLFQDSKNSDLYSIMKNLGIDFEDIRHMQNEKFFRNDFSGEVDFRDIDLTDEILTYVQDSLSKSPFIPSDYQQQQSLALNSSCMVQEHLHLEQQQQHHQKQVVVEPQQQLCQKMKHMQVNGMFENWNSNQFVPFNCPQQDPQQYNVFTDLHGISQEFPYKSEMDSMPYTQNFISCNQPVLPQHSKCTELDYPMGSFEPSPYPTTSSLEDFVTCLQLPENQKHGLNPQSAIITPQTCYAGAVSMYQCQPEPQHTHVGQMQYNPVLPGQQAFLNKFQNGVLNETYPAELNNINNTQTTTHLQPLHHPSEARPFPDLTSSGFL
Sequence of Estrogen receptor (Homo sapiens) (P03372 whole entry, looked up): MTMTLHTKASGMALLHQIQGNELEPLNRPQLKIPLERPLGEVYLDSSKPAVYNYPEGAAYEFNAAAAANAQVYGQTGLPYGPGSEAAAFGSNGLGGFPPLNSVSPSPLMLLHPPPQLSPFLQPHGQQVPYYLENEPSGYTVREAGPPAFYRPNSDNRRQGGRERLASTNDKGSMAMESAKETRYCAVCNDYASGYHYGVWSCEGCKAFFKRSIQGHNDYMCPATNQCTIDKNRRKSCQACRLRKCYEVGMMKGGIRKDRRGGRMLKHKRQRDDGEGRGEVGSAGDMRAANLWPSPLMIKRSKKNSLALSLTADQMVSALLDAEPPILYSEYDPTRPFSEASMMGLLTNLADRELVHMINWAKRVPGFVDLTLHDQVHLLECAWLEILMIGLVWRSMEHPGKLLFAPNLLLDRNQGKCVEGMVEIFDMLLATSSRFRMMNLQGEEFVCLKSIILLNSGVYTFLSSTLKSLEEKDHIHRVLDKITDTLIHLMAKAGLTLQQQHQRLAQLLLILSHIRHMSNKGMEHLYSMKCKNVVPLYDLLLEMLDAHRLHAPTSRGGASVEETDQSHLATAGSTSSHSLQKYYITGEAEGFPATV

Regarding `CC(C)CCCC(C)NCCC(C)C` (stereo unspecified), the outcome in assay [1], in [3] and in [4] was inactive. Further, the Potency entry in [2] was “inactive”.

As for `CC1(C)OC(=O)Nc2ccc(Br)cc21`, in assay [2], the Potency result was “inactive”. In addition, the compound was called inactive in [3] and in [4].

With `CC(=O)c1ccc(C)cc1`, the Potency entry (in assay [5]; in [7]; in assay [8]; in assay [9]; in the assay with Aromatase (Homo sapiens); in [11]) was “inactive” in each case. In addition, the Potency entry in [12], in [13], in [2] and in assay [14] was “inactive” throughout. Further, the compound was classed as inactive in assay [6], in assay [10], in assay [1], in [3] and in [4].

Turning to `CN(C)CCn1nnnc1SCC1=C(C(=O)O)N2C(=O)[C@@H](NC(=O)Cc3csc(N)n3)[C@H]2SC1`, the Potency entry (in assay [15]; in [16]; with Aromatase (Homo sapiens); in assay [11]; in assay [12]; in assay [13]) was “inactive” in each case. Moreover, the compound was called inactive in assay [10], in assay [17], in assay [1], in assay [3], in assay [18] and in [4].

For `C1C2OC2C2C1C1CC2C2OC12` (stereo unspecified), the Potency result (in [15]; in assay [16]; with Aromatase (Homo sapiens); in assay [11]; in [12]; in assay [13]) was “inactive” throughout. The Potency entry in [2] and in assay [14] was “inactive” throughout. Moreover, the outcome in assay [6], in assay [10], in [3], in assay [18] and in assay [4] was inactive.

Take `CN(C)CCOC(c1ccc(Cl)cc1)c1ccccn1` (stereo unspecified): the Potency result in assay [16], in assay [7], in [8], in [9], in assay [11] and in assay [12] was “inactive” throughout. The Potency entry in assay [13] is “inactive”. The compound was classed as inactive in assay [6], in assay [10], in assay [17], in assay [18] and in [4].

Turning to `CNC(=O)c1c(I)c(NC(=O)CCCCC(=O)Nc2c(I)c(C(=O)O)c(I)c(C(=O)NC)c2I)c(I)c(C(=O)O)c1I`, the outcome in assay [1], in assay [3] and in [18] was inactive.

Take `CCCCCCC(CCCCCCCCCCC(=O)OCC(COC(C)=O)OC(C)=O)OC(C)=O` (stereo unspecified): the Potency entry (in assay [15]; in assay [16]; in assay [7]; in assay [8]; in assay [9]; with Aromatase (Homo sapiens)) was “inactive” each time. Also, the Potency result in [11], in assay [12], in assay [13] and in [2] was “inactive” each time. Also, the call in assay [6], in assay [10], in assay [3], in assay [18] and in [4] was inactive.

Turning to `Nc1ccn(C2CO[C@H](CO)O2)c(=O)n1` (stereo partly specified), the Potency entry in assay [15], in assay [16], in assay [5], in [7], in assay [8] and in assay [9] was “inactive” throughout. For the same compound, the Potency result (with Aromatase (Homo sapiens); in assay [11]; in assay [12]; in assay [13]; in [2]; in assay [14]) was “inactive” in each case. The compound was called inactive in assay [6], in assay [10], in assay [17], in assay [3] and in assay [18].

For the compound `O=[N+]([O-])c1ccc(CCO)cc1`, the Potency result in assay [15], in assay [16], in assay [5], in assay [7], in assay [8] and in [9] was “inactive” each time. Besides, the Potency entry (with Aromatase (Homo sapiens); in assay [11]; in [12]; in assay [13]; in assay [2]) was “inactive” in each case. The result in [6], in [10], in assay [17], in assay [3], in assay [18] and in assay [4] was inactive.

As to `Cc1ccccc1C(=O)O`, the Potency result (in assay [15]; in assay [16]; with Aromatase (Homo sapiens); in [12]; in assay [13]; in assay [2]) was “inactive” each time. The call in assay [6], in assay [10], in [17], in assay [1], in assay [3] and in assay [18] was inactive.

Regarding `CSc1nc(NC2CC2)nc(NC(C)(C)C)n1`, the Potency result (in assay [16]; with Aromatase (Homo sapiens); in assay [11]; in assay [13]; in assay [2]) was “inactive” each time. Besides, the result in [6], in assay [10], in assay [17], in assay [1], in assay [3] and in assay [18] was inactive.

For the compound `CC(C)(O)C(=O)c1ccc(OCCO)cc1`, the Potency result in [15], in assay [16], in [5], in [7], in [8] and in assay [9] was “inactive” throughout. The Potency entry (with Aromatase (Homo sapiens); in assay [11]; in assay [12]) was “inactive” each time. In addition, the compound was classed as inactive in assay [10], in [17], in assay [1], in assay [3], in assay [18] and in assay [4].

`O=C(O)C1CCC1`: the result in assay [1], in assay [3] and in assay [4] was inactive. Also, the Potency entry in assay [2] was “inactive”.

Take `CCOC(=O)[C@H](CCc1ccccc1)N[C@@H](C)C(=O)N1CCC[C@H]1C(=O)O`: the Potency entry (in assay [15]; in assay [16]; with Aromatase (Homo sapiens); in assay [11]; in assay [12]; in [2]) was “inactive” throughout. The compound was called inactive in assay [6], in assay [10], in assay [3] and in [18].

`Nc1[nH]c(=O)ncc1F`: the Potency entry (in [5]; in [7]; in assay [8]; in [9]; in the assay with Aromatase (Homo sapiens); in [11]) was “inactive” in each case. Moreover, the Potency result in assay [12], in assay [13], in assay [2] and in [14] was “inactive” each time. Moreover, the call in assay [6], in assay [10], in assay [17], in [1], in [3] and in [18] was inactive. For the same compound, the call in assay [4] was inactive.

Turning to `Cn1ccc2cc3c(cc21)CCN3C(=O)Nc1cccnc1`, the Potency result (in [15]; in assay [16]; with Aromatase (Homo sapiens); in [11]; in assay [13]; in assay [2]) was “inactive” each time. In addition, in [14], the Potency result is “inactive”. The call in [6], in assay [10], in assay [17], in assay [3], in assay [18] and in assay [4] was inactive. Also, the figures for the Potency in assay [8] and in assay [12] were 5310 nM (active) and 335 nM (active), respectively.

For `CO`, the Potency result (in assay [15]; in assay [16]; with Aromatase (Homo sapiens); in [11]; in assay [12]; in assay [13]) was “inactive” in each case. Further, in assay [2], the Potency entry is “inactive”. In addition, the compound was called inactive in assay [6], in [10], in assay [3] and in [4].

The record behind these values is PubChem BioAssay (Tox21).
